The nature of assay [1]: P. berghei load reduction in hepatocytes – cell-based, HepG2, luciferase luminescence, HepG2 viability, primary screen (AID 624349; in the data active = parasite load remaining mostly below about 12%, no sharp cut-off; inactive = mostly above about 10%;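 note: 100% = mean of DMSO negative control wells on the same plate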). The note with it: P. berghei liver stage in HepG2, luciferase luminescence, concentration not given here; parasite load remaining: stronger effect = lower value; viability: measured here: HepG2 viability without parasites.
Assay [2] in a line: signal quenchers or enhancers, Cy5 substrate/SSB – biochemical, NIH Clinical Collection, E. coli SSB, artefact control for HCV NS3 helicase inhibitor project (AID 743268; call rule not given here). The note with it: Cy5-oligo bound E. coli SSB, fluorescence interference.
In assay [3] the test system is Hepatitis C virus NS3 helicase. In words: blockers of NS3h binding to DNA – biochemical, fluorescence polarization, NIH Clinical Collection, primary screen (AID 743270; call rule not given here). The note with it: NS3 helicase binding to Cy5-dT15 DNA, stronger effect = higher value, concentration not given here. (In general: In fluorescence polarisation assays a small probe gives low polarisation when free and higher when bound to something large.)

Assay [4] deals with Single-stranded DNA-binding protein (Escherichia coli (strain K12)) (UniProt P0AGE0). In words: SSB-ssDNA binding inhibitors – biochemical, fluorescence polarization, NIH Clinical Collection, counter-screen for HCV NS3 helicase inhibitor project (AID 743271; in the data active = inhibition above about 28%). The note with it: E. coli SSB-DNA binding, stronger effect = higher value, concentration not given here.
Assay [5] in a line: compounds distorting NS3 helicase fluorescence signal – biochemical, NIH Clinical Collection, artefact control for HCV NS3 helicase inhibitor project (AID 743272; call rule not given here;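 note: HCV NS3 helicase with a Cy5 labelled single stranded DNA probe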). The note with it: fluorescence interference counterscreen, HCV NS3 helicase assay; stronger effect = lower value. A general note: Counterscreens check selectivity or assay interference.
Assay [6] deals with Neuropilin-2 / VEGF-C interaction (human). In words: small molecules blocking Neuropilin-2/VEGF-C interaction – biochemical, microplate binding format, z-score (AID 743281; call rule not given here). The note with it: microplate NRP2/VEGF-C binding assay; stronger effect = lower value.
Assay [7] is described as follows: modulation of C. elegans fzo-1 (AID 1259413; call rule not given here;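 note: fzo-1 mutant C. elegans worms in liquid wells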). The note with it: C. elegans fzo-1 modulator screen, mean read-out; stronger effect = higher value.
Assay [8] in a line: viability loss with induced miR-34 in A549 – imaging, A549 dox-inducible miR-34, nuclei and caspase counts, primary screen (AID 1347080;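 active = compounds whose cell count with miR-34 switched on is under 0.7 times the count with it off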). The note with it: A549 miR-34 inducible, Hoechst nuclei count, 48 h.
Assay [9] relates to F380Y. The assay can be described thus: BK channel mutant inhibitors and activators – cell-based, U2OS BacMam, thallium flux, beta subunits, selectivity assay, profiling panel (AID 1259406).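 Note: initial slope of Thallos dye fluorescence rise after thallium is added; log ratio against the mean of 0.3% DMSO vehicle wells on the same plate.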 The note with it: U2OS BacMam BK variants, at 30 µM.
For assay [10], the system named is F380Y/beta1. The description is as above. The note with it: U2OS BacMam BK variants, at 30 µM.
Assay [11] concerns F380Y/beta2Delta. The description is as above. The note with it: U2OS BacMam BK variants, at 30 µM.
Assay [12] deals with F380Y/beta4. Described as above. The note with it: U2OS BacMam BK variants, at 30 µM.
The target of assay [13] is Calcium-activated potassium channel subunit alpha-1 (Homo sapiens) + Leucine-rich repeat-containing protein 26 (Homo sapiens) (UniProt Q12791+Q2I0M4). Described as above. The note with it: U2OS BacMam BK variants, F380Y/Slo1WT/gamma1, at 30 µM.
Chain of Calcium-activated potassium channel subunit alpha-1 (Homo sapiens) + Leucine-rich repeat-containing protein 26 (Homo sapiens) (Q2I0M4 whole entry, looked up, one chain of several): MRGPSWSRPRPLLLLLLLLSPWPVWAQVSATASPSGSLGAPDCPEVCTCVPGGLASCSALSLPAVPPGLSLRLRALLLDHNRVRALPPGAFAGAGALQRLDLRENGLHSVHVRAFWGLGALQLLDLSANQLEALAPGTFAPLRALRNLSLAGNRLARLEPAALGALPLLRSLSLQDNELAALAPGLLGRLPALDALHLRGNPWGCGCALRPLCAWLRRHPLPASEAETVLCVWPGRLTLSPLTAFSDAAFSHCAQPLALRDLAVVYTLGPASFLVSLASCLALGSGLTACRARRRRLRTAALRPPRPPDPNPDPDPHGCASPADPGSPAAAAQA
For assay [14], the system named is R275C. Described as above. The note with it: U2OS BacMam BK variants, at 30 µM.
Assay [15] deals with R275C/beta1. The assay is described as above. The note with it: U2OS BacMam BK variants, at 30 µM.
The subject of assay [16] is R275C/beta2Delta. The description is as above. The note with it: U2OS BacMam BK variants, at 30 µM.
Assay [17] has as its system R275C/beta4. The description is as above. The note with it: U2OS BacMam BK variants, at 30 µM.
The subject of assay [18] is R275C/Slo1WT/beta2. Described as above. The note with it: U2OS BacMam BK variants, at 30 µM.
Setting [19] is: stronger effect = lower value, cell number ratio, induced over uninduced.
Setting [20] is: measured here: relative caspase fold change +Dox/-Dox.
[21] abbreviates: measured here: total cells with miR-34 induction, stronger effect = lower value.
[22] abbreviates: measured here: total cells without miR-34 induction.

Several values for one entry are separate records, joined by “and”; a condition that tells them apart may be missing. Equal values may be shown once. Activity calls are given as the source filed them.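 Rule for the calls, unless noted: active = thallium flux through the channel raised or lowered by more than 3 SD from vehicle-only wells, actives on both sides; inactive = the rest.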

`Oc1cc2c(cc1O)[C@H]1c3ccccc3CN[C@@H]1CC2`: the parasite load remaining in assay [1] is 31.6% (inactive). The viability (as a rule, a read-out of living cells in per cent, often relative to untreated cells) in assay [1] came out at 68.7%. The fluorescence ratio was 0.94 (inactive) in assay [2] and 0.91 (inactive) in assay [5]. The inhibition (usually the drop in the measured response relative to a control, in per cent) in assay [3] was -5.46% (inactive); in assay [4], -4.33% (inactive). Besides, the z-score in [6] was -4.26 (active). Moreover, the mean signal in assay [7] was 249 (inactive). The fold change in assay [8] (setting [19]) was 0.969 (inactive); in [8] (setting [20]), 0.736. In addition, the cell count in assay [8] (setting [21]) was 8740; in assay [8] (setting [22]), 9020. In addition, the log fold change Tl+ flux in assay [9] was -0.103 (inactive); in [10] it was 0.0598 (inactive); in assay [11], -0.0567 (inactive); in [12] it was -0.0725 (inactive); in [13] it was 0.0857 (inactive); in [14] it was -0.0506 (inactive). Further, the log fold change Tl+ flux in assay [15] is 0.0796 (active); in assay [16], 0.137 (active); in [17] it was 0.0776 (inactive); in [18] it was 0.0271 (inactive).

On to `Cc1ncc2n1-c1ccc(Cl)cc1C(c1ccccc1F)=NC2`, for which the parasite load remaining in assay [1] was 105% (inactive). The viability in assay [1] is 73.5%. Also, the values for the fluorescence ratio in [2] and in assay [5] were 1.04 (inactive) and 1.02 (inactive), respectively. The values for the inhibition in assay [3] and in [4] were -1.98% (inactive) and -3.18% (inactive), respectively. Further, the z-score in assay [6] was -0.669 (inactive). Further, the mean signal in assay [7] was 220 (inactive). For the same compound, the fold change was 1.08 (inactive) in [8] (stronger effect = lower value) and 1.63 in assay [8] (setting [20]). In addition, the cell count in [8] (setting [21]) was found to be 6900; in [8] (setting [22]) it was 6400. The log fold change Tl+ flux in assay [9] was -0.403 (active); in [10] it was -0.386 (active); in [11], -0.205 (active); in assay [12], -0.197 (active); in assay [13], -0.019 (inactive); in [14], -0.0381 (inactive). Further, the log fold change Tl+ flux was -0.128 (active) in assay [15], -0.00496 (inactive) in [16], 0.138 (active) in assay [17] and 0.000117 (inactive) in [18].

`COc1ccc2c(c1)C13CCCC[C@@H]1C(C2)N(C)CC3` (stereo partly specified): the parasite load remaining in assay [1] was 74.7% (inactive). For the same compound, the viability in assay [1] was determined as 74%. Moreover, the figures for the fluorescence ratio in [2] and in assay [5] were 0.98 (inactive) and 0.92 (inactive), respectively. For the same compound, the results for the inhibition in [3] and in [4] were 0.4% (inactive) and 2.21% (inactive), respectively. The z-score in assay [6] is -0.757 (inactive). In addition, the mean signal in [7] was 229 (inactive).

For `CN1C(=O)CN=C(c2ccccc2)c2cc(Cl)ccc21`, the parasite load remaining in assay [1] is 122% (inactive). Besides, the viability in assay [1] is 81.8%. The fluorescence ratio in assay [2] is 1.03 (inactive); in assay [5], 1.02 (inactive). Besides, the inhibition in [3] is -1.98% (inactive); in assay [4], 0.67% (inactive). Further, the z-score in [6] is -0.636 (inactive). In addition, in [7], the mean signal is 240 (inactive). The fold change is 0.967 (inactive) in [8] (stronger effect = lower value) and 1.74 in assay [8] (setting [20]). The results for the cell count in assay [8] (setting [21]) and in [8] (setting [22]) were 9270 and 9590, respectively. Further, the log fold change Tl+ flux in [9] is 0.00227 (inactive); in assay [10], -0.0264 (inactive); in assay [11] it was 0.0204 (inactive); in assay [12], 0.0209 (inactive); in assay [13], -0.0437 (inactive); in assay [14], -0.0487 (inactive). The log fold change Tl+ flux in [15] was -0.07 (inactive); in assay [16], -0.0058 (inactive); in assay [17] it was 0.0195 (inactive); in [18] it was 0.0176 (inactive).

For `CN1CC[C@@]23CCCC[C@@H]2[C@@H]1Cc1ccc(O)cc13`, in assay [1], the parasite load remaining was 97.8% (inactive). In addition, the viability in [1] was 68.2%. The fluorescence ratio was 0.99 (inactive) in [2] and 0.91 (inactive) in assay [5]. The inhibition in assay [3] is -1.98% (inactive); in assay [4], -3.18% (inactive). For the same compound, the z-score in [6] was -0.569 (inactive). The mean signal in assay [7] is 229 (inactive). Besides, the log fold change Tl+ flux in assay [9] is 0.0229 (inactive); in [11] it was 0.00585 (inactive); in assay [13], 0.0222 (inactive); in [14] it was 0.00894 (inactive); in assay [15], 0.0266 (inactive); in assay [16], 0.00635 (inactive).

Take `COc1ccc(CCN)cc1OC`: in assay [1], the parasite load remaining is 69.1% (inactive). Also, the viability in [1] amounted to 72%. The fluorescence ratio is 0.93 (inactive) in assay [2] and 0.92 (inactive) in assay [5]. Also, the values for the inhibition in assay [3] and in assay [4] were -0.22% (inactive) and 5.91% (inactive), respectively. In [6], the z-score was -0.441 (inactive). Moreover, the mean signal in assay [7] is 274 (inactive). Further, the fold change in [8] (stronger effect = lower value) was 1.12 (inactive); in assay [8] (setting [20]), 0.533. Further, the values for the cell count in assay [8] (setting [21]) and in [8] (setting [22]) were 8740 and 7830, respectively. Also, the log fold change Tl+ flux was -0.0565 (inactive) in [9]; 0.00413 (inactive) in assay [10]; -0.0175 (inactive) in assay [11]; -0.0433 (inactive) in assay [12]; -0.00222 (inactive) in assay [13]; -0.00436 (inactive) in assay [14]. The log fold change Tl+ flux was -0.0128 (inactive) in [15], -0.00532 (inactive) in assay [16], -0.0169 (inactive) in [17] and -0.0122 (inactive) in [18].

Take `C[C@]12CC[C@H]3[C@@H](CCC4=CC(=O)CC[C@@H]43)[C@@H]1CC[C@@H]2O`: in [1], the parasite load remaining is 113% (inactive) and 109% (inactive). Moreover, the viability in [1] was 73.7% and 87.5%. Moreover, the fluorescence ratio in [2] is 1 (inactive); in assay [5] it was 0.98 (inactive). Moreover, the inhibition in assay [3] was -4.36% (inactive); in [4], -0.87% (inactive). In addition, the fold change in [8] (stronger effect = lower value) was 0.927 (inactive); in assay [8] (setting [20]), 1.32. Moreover, the cell count in [8] (setting [21]) was 8170; in assay [8] (setting [22]) it was 8800. Also, the log fold change Tl+ flux in assay [9] was 0.0331 (inactive); in [10], 0.000378 (inactive); in assay [11] it was 0.0141 (inactive); in [12] it was 0.0107 (inactive); in [13], 0.0229 (inactive); in assay [14], -0.0315 (inactive). For the same compound, the log fold change Tl+ flux in assay [15] is 0.00735 (inactive); in assay [16], -0.0135 (inactive); in assay [17] it was -0.0252 (inactive); in assay [18], -0.0416 (inactive).

As for `Oc1ccc2c3c1OC1C(O)CC[C@@]4(O)[C@@H](C2)N(CC2CCC2)CC[C@]314` (stereo partly specified), the parasite load remaining in assay [1] is 133% (inactive). In addition, the viability in assay [1] is 141%. The fluorescence ratio in assay [2] is 0.97 (inactive); in assay [5] it was 0.88 (inactive). The figures for the inhibition in assay [3] and in assay [4] were -1.98% (inactive) and 9.14% (inactive), respectively. The z-score in [6] was -0.335 (inactive). The mean signal in assay [7] was 241 (inactive).

As for `NC(=NCc1ccc(Cl)cc1)SCCCc1cnc[nH]1`, the parasite load remaining in assay [1] was 42% (inactive). Also, the viability in assay [1] was 63.6%. Also, the fluorescence ratio in assay [2] and in assay [5] was 0.97 (inactive) in each case. For the same compound, the inhibition in [3] is -2.84% (inactive); in assay [4] it was 0.39% (inactive). Also, the z-score in [6] is -0.336 (inactive). Moreover, the mean signal in assay [7] is 232 (inactive). Also, the fold change in assay [8] (stronger effect = lower value) is 0.914 (inactive); in assay [8] (setting [19]) it was 0.963 (inactive); in [8] (setting [20]), 0.654 and 0.836. Besides, the cell count in assay [8] (setting [21]) was 8670 and 7970; in assay [8] (setting [22]), 9480 and 8280.

The record behind these values is PubChem BioAssay.
